# Inconclusive results are not listed. Calls of active or inactive are those of the source. Calls follow the shape of the dose curve; as a rule, active = well fitted inhibition curve with a large enough effect; inconclusive = small, poorly fitted or top-dose-only effect; inactive = no such curve, though single readings can be large or run the other way.
# Experiment: Primary qHTS for small molecule stabilizers of the endoplasmic reticulum resident proteome: Secreted ER Calcium Modulated Protein (SERCaMP) assay (AID 1508630)
# Details: SH-SY5Y GLuc-SERCaMP (Gaussia luciferase released on ER calcium loss) secretion, thapsigargin, luminescence; series mostly up to 38.4 µM; activity change, negative = inhibition: at the top concentration
# In short: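 The SH-SY5Y reporter protocol was run at 3 concentrations up to 38.3 uM (primary) or 11 concentrations (follow-up): 16 h compound, 100 nM thapsigargin for 4 h, then extracellular luciferase luminescence.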
# % is scaled to controls: 0 for no effect and ±100 for the full control effect; potency is read from the fitted curve at half-maximal effect.
SMILES,"activity change, negative = inhibition",Potency
C[C@@H](O[C@H]1OCCN(Cc2n[nH]c(=O)[nH]2)[C@@H]1c1ccc(F)cc1)c1cc(C(F)(F)F)cc(C(F)(F)F)c1,56.8% (inactive),
CO[C@H]1/C=C\O[C@@]2(C)Oc3c(C)c(O)c4c(O)c(c(C=NN5CCN(C6CCCC6)CC5)c(O)c4c3C2=O)NC(=O)C(C)=CC=C[C@H](C)[C@H](O)[C@@H](C)[C@@H](O)[C@@H](C)[C@H](OC(C)=O)[C@H]1C,132% (inactive),
O=c1[nH]c(=O)n([C@H]2C[C@@H](O)[C@@H](CO)O2)cc1I,0% (inactive),
CC=C(C(=CC)c1ccc(O)cc1)c1ccc(O)cc1,218% (inactive),
CN(C)CCOc1ccc(C(=C(CCCl)c2ccccc2)c2ccccc2)cc1,31.1% (inactive),
CC(=O)O[C@]1(C(C)=O)CC[C@H]2[C@@H]3C=C(Cl)C4=CC(=O)[C@@H]5C[C@H]5[C@]4(C)[C@@H]3CC[C@@]21C,0% (inactive),
OC[C@H]1O[C@@H](Oc2ccc(O)cc2)[C@H](O)[C@@H](O)[C@H]1O,179% (inactive),
CC[C@]1(O)C[C@H]2CN(CCC3=c4ccccc4=N[C]3[C@@](C(=O)OC)(c3cc4c(cc3OC)N(C)[C@H]3[C@@](O)(C(N)=O)[C@H](O)[C@]5(CC)C=CCN6CC[C@]43[C@@H]65)C2)C1,0% (inactive),
COc1cc2c(cc1OC)[C@@H]1Cc3ccc(OC)c(OC)c3CN1CC2,40.4% (inactive),
N#CC(=C1Nc2ccccc2S1)c1ccnc(OCc2ccc(CN3CCOCC3)cc2)n1,,1.49 µM (active)
Fc1ccc(C(c2ccc(F)cc2)N2CCN(CC=Cc3ccccc3)CC2)cc1,0% (inactive),
CCC(=C(CC)c1ccc(O)cc1)c1ccc(O)cc1,-2.51% (inactive),
NC(=O)c1ncn([C@@H]2O[C@H](CO)[C@@H](O)[C@@H]2O)n1,103% (inactive),
CCC[C@@H](NC(=O)[C@@H]1[C@H]2CCC[C@@H]2CN1C(=O)[C@@H](NC(=O)[C@@H](NC(=O)c1cnccn1)C1CCCCC1)C(C)(C)C)C(=O)C(=O)NC1CC1,-55.6% (inactive),
CNC1[C@H](O)C(O[C@@H]2C(O)C(O[C@H]3O[C@H]([C@@H](C)NC)CC[C@H]3N)[C@@H](N)C[C@H]2N)OC[C@]1(C)O (stereo partly specified),92.6% (inactive),
CCCCCCOC(=O)N=C(N)c1ccc(NCc2nc3cc(C(=O)N(CCC(=O)OCC)c4ccccn4)ccc3n2C)cc1,-3.78% (inactive),
COc1cc2nc(-c3cc(F)ccc3O)nc(N[C@@H]3CNC[C@@H]3C(C)(C)O)c2cc1OC,203% (inactive),
C[C@@H]1[C@H](O)[C@@H](C)C=CC=CC=CC=CC=CC=CC=C[C@H](O[C@@H]2O[C@H](C)[C@H](O)[C@H](N)[C@@H]2O)C[C@@H]2O[C@](O)(C[C@@H](O)C[C@@H](O)[C@H](O)CC[C@@H](O)C[C@@H](O)CC(=O)O[C@H]1C)C[C@H](O)[C@@H]2C(=O)O,46.7% (inactive),

SMILES,"activity change, negative = inhibition",Potency
CC(=O)OCC(=O)[C@@]1(O)CC[C@H]2[C@@H]3CCC4=CC(=O)C=C[C@]4(C)[C@@H]3[C@@H](O)C[C@@]21C,7.5% (inactive),
O=C(O)c1ccc(O)c2ncc(N3CCOCC3)cc12,2.18% (inactive),
O=C(O)C1=CO[C@@H](O[C@@H]2O[C@H](CO)[C@H](O)[C@H](O)[C@H]2O)[C@@H]2C(CO)=CC[C@H]12,43.1% (inactive),
CCCCCOC(=O)Nc1nc(=O)n([C@@H]2O[C@H](C)[C@@H](O)C2O)cc1F (stereo partly specified),65.3% (inactive),
CC(=O)N1CCN(c2ccc(OCc3nn(C)c(C)c3-c3cccc4c(CCCOc5cc(C)c(Cl)c(C)c5)c(C(=O)O)n(Cc5cccnc5)c34)cc2)CC1,79.5% (inactive),
C[C@@H](O)[C@H]1C(=O)N2C(C(=O)OCOC(=O)C(C)(C)C)=C(SC3CN(C4=NCCS4)C3)[C@H](C)[C@H]12,-10.6% (inactive),
OCCn1cc(-c2ccc3c(c2)CCC3=NO)c(-c2ccncc2)n1,133% (inactive),
CCC(c1ccc(O)cc1)C(CC)c1ccc(O)cc1 (stereo unspecified),125% (inactive),
Cc1[nH]c(C=C2C(=O)Nc3ccc(S(=O)(=O)N(C)c4cccc(Cl)c4)cc32)c(C)c1C(=O)N1CCN(C)CC1,3.08% (inactive),
O=C1NC(=O)C(=Cc2ccc(-c3ccc(F)cc3O)o2)S1,71% (inactive),
FC(F)(F)c1ccc(C=Cc2nc(COc3ccc(CCCCn4ccnn4)cc3)co2)cc1,0% (inactive),
CN[C@H]1[C@@H](O[C@@H]2[C@H](O[C@@H]3[C@@H](O)[C@@H](O)[C@@H](N=C(N)N)[C@@H](O)[C@@H]3N=C(N)N)O[C@H](C)[C@@]2(O)C=O)O[C@@H](CO)[C@@H](O)[C@H]1O,99.7% [at 13 µM] (inactive),
Cc1cc(CS(=O)(=O)c2ccccc2)cc(OCc2ccc(CN3CCC[C@H]3CO)cc2)c1,-19.9% (inactive),
CC(C)CN(C[C@H](O)[C@H](Cc1ccccc1)NC(=O)O[C@H]1CCOC1)S(=O)(=O)c1ccc(N)cc1,-27.6% (inactive),
COc1cc([C@H]2Oc3cc([C@H]4Oc5cc(O)cc(O)c5C(=O)[C@H]4O)ccc3O[C@H]2CO)ccc1O,101% (inactive),
COc1ccc2cc1Oc1ccc(cc1)C[C@H]1c3cc(c(OC)cc3CCN1C)Oc1c(OC)c(OC)cc3c1[C@H](C2)N(C)CC3,,inactive
CN(CC=CC#CC(C)(C)C)Cc1cccc2ccccc12,-8.65% (inactive),
CCOC(=O)[C@H]1O[C@H]1C(=O)N[C@@H](CC(C)C)C(=O)NCCC(C)C,63.7% (inactive),
